Jurkat NFkB inh – inhibitors of induced NF-kB luciferase reporter, primary screen, TCR NF-kB activation inhibitor project, cell-based, luminescence, uHTS; Jurkat, PMA/ionomycin-induced NF-kB luciferase reporter; inhibition, % at 4 µM; actives 0.53% (n = 330,000); AID 435003, 2010; in the data active means inhibition above about 50%
697 NFkB inh – inhibitors of PMA/ionomycin-induced NF-kB reporter, 697 cells, primary screen, B-cell NF-kB inhibitor project, cell-based, luminescence, uHTS. actives 0.33% (n = 330,000). inhibition, % at 4 µM. 697 B-cell NF-kB luciferase reporter, 16 h; in the data active means inhibition above about 35%
aSyn UTR inh – MLPCN primary screen, SNCA 5' untranslated region; alpha-synuclein 5'UTR reporter, inhibitor activity; inhibition, % (tested at 7.5 µM); actives 0.82% (n = 300,000); in the data active means inhibition above about 60%;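 further: H4 neuroglioblastoma cells stably carrying SNCA 5'UTR luciferase fusion; 0% = DMSO wells and 100% = positive control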
KLF5 inh – KLF5 expression inhibitors, primary screen, DLD-1 cells, luminescence; actives 0.23% (n = 290,000); DLD-1 KLF5 promoter-luciferase reporter; inhibition, % at 5 µM; AID 1700, 2009;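 active means inhibition above a per-plate limit of that plate's mean compound inhibition plus 3 SD, cut at about 60% in these data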;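 further: 0% = DMSO wells and 100% = LY294002 at 200 µM; higher means less KLF5 promoter-driven luciferase light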
ANO1 block – TMEM16A chloride channel inhibitors, primary screen, cell-based, HTS; Anoctamin-1 (Mus musculus), Q8BHY3; HEK293 TMEM16A/YFP iodide influx fluorescence, ionomycin; normalized B-score (activity score, 25-100; higher = stronger inhibition) at 10 µM; actives 1.2% (n = 310,000); AID 588511, 2011;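 active means ratio plate-corrected score three or more library SD toward inhibition, starting fluorescence score within five deviations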;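 further: score derived from kinetic fluorescence span divided by baseline fluorescence per well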
Target sequence (Q8BHY3 whole entry, looked up): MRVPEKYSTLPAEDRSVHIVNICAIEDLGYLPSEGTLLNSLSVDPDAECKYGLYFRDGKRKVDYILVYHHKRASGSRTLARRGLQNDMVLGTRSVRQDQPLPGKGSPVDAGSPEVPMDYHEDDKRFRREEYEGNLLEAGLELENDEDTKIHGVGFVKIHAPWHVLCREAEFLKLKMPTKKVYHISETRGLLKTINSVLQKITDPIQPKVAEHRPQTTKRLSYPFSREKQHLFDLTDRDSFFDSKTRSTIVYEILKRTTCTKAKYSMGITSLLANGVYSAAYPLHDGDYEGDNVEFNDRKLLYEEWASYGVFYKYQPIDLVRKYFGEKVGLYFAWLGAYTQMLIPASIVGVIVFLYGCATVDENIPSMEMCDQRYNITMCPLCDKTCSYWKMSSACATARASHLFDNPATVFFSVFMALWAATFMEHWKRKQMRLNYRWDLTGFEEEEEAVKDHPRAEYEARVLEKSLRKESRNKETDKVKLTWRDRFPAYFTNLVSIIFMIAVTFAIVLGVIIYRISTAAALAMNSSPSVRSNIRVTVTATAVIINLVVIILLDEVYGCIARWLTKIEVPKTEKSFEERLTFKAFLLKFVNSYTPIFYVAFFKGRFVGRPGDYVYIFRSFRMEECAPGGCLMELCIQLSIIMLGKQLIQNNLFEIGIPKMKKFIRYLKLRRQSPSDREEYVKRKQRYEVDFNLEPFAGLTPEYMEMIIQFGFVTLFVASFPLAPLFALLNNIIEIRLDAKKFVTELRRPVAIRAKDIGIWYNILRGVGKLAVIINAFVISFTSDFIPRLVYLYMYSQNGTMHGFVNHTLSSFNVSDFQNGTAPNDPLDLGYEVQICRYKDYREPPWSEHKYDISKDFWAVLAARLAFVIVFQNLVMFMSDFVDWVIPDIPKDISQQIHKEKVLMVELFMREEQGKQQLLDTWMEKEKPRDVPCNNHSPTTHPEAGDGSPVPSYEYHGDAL
TMEM16A act – TMEM16A chloride channel activators or potentiators, primary screen, cell-based, HTS. actives 0.3% (n = 340,000). Anoctamin-1 (Mus musculus), Q8BHY3. HEK293 TMEM16A/YFP-H148Q/I152L, iodide quench fluorescence; hits give low values. B-score at 10 µM;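 active means fluorescence-ratio B-score plate-corrected deviation score at least 3 library SD below zero, with starting fluorescence score within 5 deviations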;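 further: channel opened by trigger with iodide after compound preincubation; score built on the fluorescence ratio of max minus min over baseline; more negative score means more quench and so TMEM16A activation or potentiation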
Starred values were filed as active, the others as inactive; i = inactive; . = not tested or not shown. In the library only some 2.5% were active in any assay of this set; here they are far more common.

SMILES	Jurkat NFkB inh	697 NFkB inh	aSyn UTR inh	KLF5 inh	ANO1 block	TMEM16A act
CCOC(=O)N1CCN(S(=O)(=O)c2ccc(C(=O)NNc3nc4c(C)cc(C)cc4s3)cc2)CC1	-5	-9	71*	9	i	.
CCOc1ccccc1NC(=O)CN(c1ccc(OC)cc1OC)S(=O)(=O)c1ccccc1[N+](=O)[O-]	-18	4	21	-31	i	-5.2*
Cc1cccc(C(=O)OC(C)CN2C(C)CCCC2C)c1 (stereo unspecified)	5	-3	-6	-52	i	i
CCOC(=O)c1c2c(n(C)c1COC)C(=O)C(=O)c1ccc(Br)cc1-2	28	-12	92*	-15	i	.
C/C=C/C(=O)N1c2ccc(C)cc2C(C)=CC1(C)C	-4	14	-5	-18	i	i
COc1ccccc1NC(=S)N1CCN(c2ccccc2F)CC1	0	-12	-6	-26	i	i
CCN1CCN(Cc2ccc(NC(=O)c3cc(NC(=O)c4ccno4)cc(OC)c3)cc2C(F)(F)F)CC1	-24	-9	-45	.	i	i
COc1ccc(CC(=O)Nc2ccc(S(=O)(=O)N(C)C3CCN(C)CC3)cc2)cc1	-9	-6	.	.	.	i
CN(C)S(=O)(=O)c1cccc(NC(=O)CSc2nc3ccccc3[nH]2)c1	14	-7	30	-6	i	i
NC(=NCCc1c[nH]c2ccccc12)NC(=O)c1ccc(Cl)cc1	-4	3	-11	-20	100*	i
CCOC(=O)c1sc(N)c(C(=O)OC)c1C	-35	6	-59	-57	i	i
COc1ccc(O)c(/C=N/NC(=O)c2ccc(OCc3cccc(Br)c3)cc2)c1	26	-18	82*	-43	i	i
CC(C)(C)OC(=O)NCCCCCc1cn([C@@H](CO)C(=O)NCCCCCCCCCCC(=O)N2CCN(C(=O)OC(C)(C)C)CC2)nn1	29	-38	.	.	100*	i
Cc1nn(CC(O)COc2ccc3c(c2)CCC3)c(C)c1Br (stereo unspecified)	0	-11	15	-29	i	i
N#Cc1c(C(F)(F)F)cc(-c2ccccc2Cl)[nH]c1=O	7	8	27	6	100*	i
CCN(c1ccccc1)S(=O)(=O)c1ccc(C(=O)Nc2nnc(C3CC3)o2)cc1	1	-9	71*	13	i	i
Cn1c(=O)n(CCc2ccccc2)c(=O)c2c1nc1n2CCCN1CCc1ccccc1	6	10	29	12	i	i
O=C(N/N=C(\c1ccccc1)c1ccccn1)c1cccc([N+](=O)[O-])c1	48	8	99*	67*	i	i
COc1ccc(NC(=O)COc2ccccc2Cl)cc1S(=O)(=O)N1CCCCC1	-7	-15	.	.	.	i
O=C(CCNNC(=O)c1ccncc1)NCc1ccccc1	6	-7	-12	-20	i	-14*
O=C(CNC(=O)c1ccccc1Br)N/N=C/c1ccccc1O	17	9	4	-15	i	i
O=C(COc1ccccc1)Nc1ccc(S(=O)(=O)Nc2ncccn2)cc1	-14	4	-8	-13	i	i
CCSc1nnc(N2C(=O)C(O)=C(C(=O)c3ccco3)C2c2cccc(OC)c2)s1 (stereo unspecified)	-7	-13	-13	-55	i	-6.9*
CCCn1c(CC)nc([N+](=O)[O-])c1Sc1ccc(C)cc1	3	9	-6	8	i	i
COc1ccccc1NC(=O)CSc1nnnn1-c1ccccc1OC	-1	-1	16	-19	i	i
SMILES	Jurkat NFkB inh	697 NFkB inh	aSyn UTR inh	KLF5 inh	ANO1 block	TMEM16A act
COC(=O)C1=C(N)Oc2cc(C)n(Cc3ccncc3)c(=O)c2C1c1cccnc1 (stereo unspecified)	19	11	1	-4	i	-15*
Cc1[nH]nc2nc(SCC(=O)NCCC3=CCCCC3)n(-c3ccc(Br)cc3)c(=N)c12	20	-23	75*	-1	i	i
C[n+]1c(-c2ccc(C=NNC(=O)c3ccc(C(=O)NN=Cc4ccc(-c5cn6ccccc6[n+]5C)cc4)cc3)cc2)cn2ccccc21	.	.	.	.	.	i
COC(=O)c1ccc(NC(=O)C(=O)c2c[nH]c3ccccc23)cc1	-35	-39	-93	-84	i	i
Cc1ccccc1OCC(O)Cn1c(=N)n(Cc2ccccc2)c2ccccc21 (stereo unspecified)	24	-36	113*	-15	i	i
CC(=O)NCCSc1ccc(S(=O)(=O)N2CCCC2)cn1	-2	8	.	.	.	-21*
CCCCNS(=O)(=O)c1ccc2nc(-c3cccnc3)cc(C(=O)NCC(OC)OC)c2c1	-5	21	-6	-54	i	i
COC(=O)C1=C(CN2CCc3ccccc32)NC(=O)NC1c1cc(C)ccc1C (stereo unspecified)	-15	-7	32	9	i	i
Cc1ccc(Cn2c(=N)n(CC(=O)c3ccccc3)c3ccccc32)cc1	24	-16	8	-51	25*	i
COc1ccc(-c2csc(NC(=O)c3ccc(OCC(=O)N4CCOCC4)c(OC)c3)n2)cc1	9	14	-45	0	100*	i
COC(=O)c1cccc(CSc2nc3ccccc3[nH]2)c1	-50	-31	-72	-90	25*	i
Cc1cccc(NS(=O)(=O)c2ccc(NC(=O)CN(c3cc([N+](=O)[O-])ccc3C)S(C)(=O)=O)cc2)c1	19	-27	101*	0	i	i
c1ccc(-c2nnc(-c3ccccn3)nc2NC2CCCCC2)cc1	48	-42	101*	30	i	i
CNC(=S)/N=C/NOCc1ccc(Cl)cc1Cl	4	-27	-12	-1	100*	i
O=[N+]([O-])c1ccc(NC(=S)NCCc2ccc(F)cc2)cc1	1	-16	-61	-30	100*	-4.9*
O=C(Nc1ccccc1)c1ccccc1NS(=O)(=O)c1ccc(Cl)s1	18	3	-2	-22	100*	i
COCCCN(C(=O)CSc1nc2ccccc2c(=O)n1C)c1c(N)n(Cc2ccccc2)c(=O)[nH]c1=O	.	.	.	.	.	i
CC(C)(CC(=O)c1ccccc1)CC(=O)c1ccccc1	.	.	.	.	.	i
CCOc1cc(C2NN=C(c3ccc(C)cc3)S2)ccc1O (stereo unspecified)	.	.	.	-25	i	i
